Inconclusive results are not listed. Active and inactive are the calls of the source. The call rests on the fitted dose curve; in most records, active means well fitted inhibition curve with a large enough effect; inconclusive means small, poorly fitted or top-dose-only effect; inactive means flat fitted curve, though single readings scatter.
These compounds were tested on astro (assay: Drug repurposing screens with cells derived from glioblastoma tumor samples (AID 1345199; further: nearly all actives have a fitted effect of over 40% in size)). Conditions: viability, ATP luminescence, 48 h; series mostly up to 45.9 µM; activity, negative = cell killing: at the top concentration.
Experimental: CD133+ cells were isolated from GBM patient biopsies and cultured as neurospheres. Neurospheres from four patients were used to screen the NCATS pharmaceutical collection (NPC) library of approved drugs and bioactive compounds. […] The neurospheres were incubated with drugs for 48 hours in 1536-well format, then assayed with an ATP content cell viability assay. […] These hits were cherry picked to confirm activity in the four original GBM lines screened plus three other slower growing GMB lines (unable to yield enough cells for a full primary screen). Variable activities of the confirmed primary hits in the different GBM patient lines were observed. The patient line 206 responded to the greatest number of compounds and line 923 responded to the least amount of active compounds.
On the % scale 0 is the no-effect control and ±100 the full control effect; potency means the concentration at half of the fitted maximal effect.

Structure (SMILES) | activity, negative = cell killing | Potency
O=C(O)c1cc(=O)[nH]c(=O)[nH]1 | -12.8% (inactive) | –
CC(C)C1CCC(C(=O)N[C@H](Cc2ccccc2)C(=O)O)CC1 (stereo not given in full) | -17.4% (inactive) | –
CCCN[C@H]1CCc2nc(N)sc2C1 | -6.2% (inactive) | –
COc1c(N2CCNC(C)C2)c(F)cc2c(=O)c(C(=O)O)cn(C3CC3)c12 (stereo not given) | -9.7% (inactive) | –
Cc1cc(NS(=O)(=O)c2ccc(N)cc2)no1 | -15.5% (inactive) | –
NCCCC(O)(P(=O)(O)O)P(=O)(O)O | 2.1% (inactive) | –
CN(C)CCc1c[nH]c2ccc(CS(=O)(=O)N3CCCC3)cc12 | -14.1% (inactive) | –
CC[C@H](NC(C)C)[C@H](O)c1ccc(O)c2[nH]c(=O)ccc12 | -20.2% (inactive) | –
CC(C)OC(=O)OCOP(=O)(CO[C@H](C)Cn1cnc2c(N)ncnc21)OCOC(=O)OC(C)C | -16.2% (inactive) | –
O=C(O)c1cccnc1 | -11.9% (inactive) | –
CC(C)(Sc1cc(C(C)(C)C)c(O)c(C(C)(C)C)c1)Sc1cc(C(C)(C)C)c(O)c(C(C)(C)C)c1 | -0.288% [at 21.2 µM] (inactive) | –
Cc1noc(NS(=O)(=O)c2ccc(N)cc2)c1C | – | inactive
Cc1cccc(Nc2ccncc2S(=O)(=O)NC(=O)NC(C)C)c1 | -20.9% [at 21.2 µM] (inactive) | –
Nc1nc(F)nc2c1ncn2[C@@H]1O[C@H](CO)[C@@H](O)[C@@H]1O | – | inactive
Cc1cccc(N(C)C(=S)Oc2ccc3ccccc3c2)c1 | -15.4% [at 21.2 µM] (inactive) | –
OC(Cn1cncn1)(Cn1cncn1)c1ccc(F)cc1F | -2.05% (inactive) | –
O=P(O)(O)C(O)(Cc1cccnc1)P(=O)(O)O | -20.6% (inactive) | –
NS(=O)(=O)c1cc2c(cc1Cl)NC(C(Cl)Cl)NS2(=O)=O (stereo not given) | -15.9% [at 21.2 µM] (inactive) | –
Nc1ccc(S(=O)(=O)Nc2ccccn2)cc1 | -10.9% [at 21.2 µM] (inactive) | –
CN(C)CCc1c[nH]c2ccc(C[C@H]3COC(=O)N3)cc12 | -17.4% (inactive) | –

Structure (SMILES) | activity, negative = cell killing | Potency
CCCCc1oc2ccc(NS(C)(=O)=O)cc2c1C(=O)c1ccc(OCCCN(CCCC)CCCC)cc1 | – | 20 µM (active)
CCC(=O)O[C@]1(C(=O)CCl)[C@@H](C)C[C@H]2[C@@H]3CCC4=CC(=O)C=C[C@]4(C)[C@@]3(F)[C@@H](O)C[C@@]21C | -15.1% (inactive) | –
C#CCN[C@@H]1CCc2ccccc21 | -1.84% (inactive) | –
O=NN(CCCl)C(=O)NC1CCCCC1 | -15.9% (inactive) | –
N[C@@H](C(=O)N[C@@H]1C(=O)N2C(C(=O)O)=C(Cl)CS[C@H]12)c1ccccc1 | -11.6% (inactive) | –
O=C(O)c1cn(C2CC2)c2cc(N3CCNCC3)c(F)cc2c1=O | -12.6% [at 21.2 µM] (inactive) | –
CC(C)OC(=O)C(C(=O)OC(C)C)=C1SC=CS1 | -21% (inactive) | –
CCN(CC)CCn1c(=O)c(Cc2ccc(OC)cc2)nc2ccccc21 | -14% (inactive) | –
COc1ccc2c(c1)c(CC(=O)OCC(=O)O)c(C)n2C(=O)c1ccc(Cl)cc1 | -15.4% (inactive) | –
CN1CCN(c2c(F)cc3c(=O)c(C(=O)O)cn4c3c2OCN4C)CC1 | -11.5% (inactive) | –
O=C(O)CCn1c2c(c3ccccc31)C[C@H](NS(=O)(=O)c1ccc(F)cc1)CC2 | -15.2% (inactive) | –
O=c1cc(O)c(Cl)c[nH]1 | -1.15% (inactive) | –
CNC1CCCN(c2c(F)cc3c(=O)c(C(=O)O)cn(C4CC4)c3c2OC)C1 (stereo not given) | 0.157% (inactive) | –
CC(=O)Oc1ccccc1C(=O)Nc1ncc([N+](=O)[O-])s1 | – | 5.01 µM (active)
O=C(O)CSCC(=O)NC1CCSC1=O (stereo not given) | -10.5% (inactive) | –
CNS(=O)(=O)Cc1ccc2[nH]cc(CCN(C)C)c2c1 | 0.939% (inactive) | –
CC(C)NCC(O)c1ccc(NS(C)(=O)=O)cc1 (stereo not given) | – | inactive
CNCC[C@H](Oc1cccc2ccccc12)c1cccs1 | – | 28.2 µM (active)
C[C@]12C=CC(=O)C=C1CC[C@@H]1[C@@H]2C(=O)C[C@@]2(C)[C@H]1CC[C@]2(O)C(=O)CO | -15.3% (inactive) | –
Cc1nnc(NS(=O)(=O)c2ccc(N)cc2)s1 | -0.0484% (inactive) | –

From PubChem BioAssay (NCATS)
